How the values were obtained:
Assay in all cases: PBM binding z-score (relative to random genomic background probes); higher = stronger binding; sequences stand for … in GC…GCGATTGACAGCGTAGAATGAAGG
[1] = system: FXR:RXRa (NR concentration 270 nM, RXRa partner concentration 90 nM)
Procedure, shortened: (§1)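 Binding z-scores take random background probes as their reference. They come from custom Agilent 4×180K protein-binding microarrays incubated 1 h with ligand-free nuclear receptor dimers, with antibodies against each partner (one per run) detecting binding. Scanned fluorescence was regression-normalized.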

[2] = system: LXRa:RXRa (NR concentration 270 nM, RXRa partner concentration 90 nM)
Procedure, shortened: as §1

[3] = system: LXRa homodimer (NR concentration 270 nM)
Procedure, shortened: as §1

[4] = system: LXRb:RXRa (NR concentration 270 nM, RXRa partner concentration 90 nM)
Procedure, shortened: as §1

[5] = system: LXRb homodimer (NR concentration 270 nM)
Procedure, shortened: as §1

[6] = system: PPARg:RXRa (NR concentration 180 nM, RXRa partner concentration 90 nM)
Procedure, shortened: as §1

[7] = system: PPARg:RXRa 270nM:90nM, anti-RXR (NR concentration 270 nM, RXRa partner concentration 90 nM)
Procedure, shortened: as §1

[8] = system: PPARg:RXRa 30nM:10nM, anti-RXR (NR concentration 30 nM, RXRa partner concentration 10 nM)
Procedure, shortened: as §1

[9] = system: PPARg:RXRa 90nM:30nM, anti-RXR (NR concentration 90 nM, RXRa partner concentration 30 nM)
Procedure, shortened: as §1

Sequence	PBM binding z-score [1]	PBM binding z-score [2]	PBM binding z-score [3]	PBM binding z-score [4]	PBM binding z-score [5]	PBM binding z-score [6]	PBM binding z-score [7]	PBM binding z-score [8]	PBM binding z-score [9]
GCTGCTAGGTCGACTGATGGTCAGCTAAAGCTCG	-0.376	-0.522	-0.803	-0.528	-1.35	-0.467	-0.365	-0.591	-0.382
CATCCAAGGTCAAAGGTCAGTGAAGAGATGACGG	8.63	7.28	5.11	7.03	3.15	11.1	9.75	8.73	10.8
CATACAGGGTAAGCTAGGCCAGAGTAGGGACGGC	0.167	0.793	-0.335	-0.589	-0.153	0.575	-0.433	-0.335	-0.43
CTCGAAAGGTGGTGCTCAGGTGAGTATACCAAAC	-0.352	-0.533	-0.489	-0.329	-0.573	-0.375	-0.0981	-0.462	-0.126
CCAGACAGGTGAAAGGTAACTCACTCTGGTACGC	1.02	0.665	-0.00301	0.938	-0.466	6.03	6.05	4.21	6.66
CAAACTAGGTCACGAAAGGTCAAAGTGGAATGAC	7.59	8.25	7.92	7.19	2.79	10.6	8.11	7.1	8.54
CCTGCTAGGTCAATGGTCAGCTAAAGCAGCTCGC	3.01	2.21	-0.22	1.4	-0.359	4.36	5.49	3.2	5.15
TAGCCTAAGTCATGGGCCAGTATACCACGCGAAC	-0.178	-0.0929	-0.218	-0.0253	-0.797	0.437	0.385	-0.251	0.254
CCTACTGGGCGATTCAGAGGTCATTGATCATATG	2.02	3.68	6.2	3.09	-0.0527	0.564	1.87	0.13	0.99
GCTTACGGGTCAAAGGTTATAACATGAATAGAAT	7.52	5.95	0.829	5.89	1.05	11.2	9.66	8.65	10.4
CCCGCTAGGTCATGGTCAGCTAATCTACAGTATG	3.68	2.72	0.611	2	-0.348	2.43	2.82	0.967	1.94
GCTAGTTGGTCAGTAAATGGTCACACACCGGTCG	0.041	-0.126	-0.00637	-0.244	-0.204	0.366	-0.00235	-0.52	-0.282
CCTAGTAGGTTATGGGGCATTCAGGCAACGGTGA	0.561	0.515	-0.0293	0.689	-0.176	5.47	5.67	4.4	6.07
CGTCCAAGGTCCATGCTAGGTCAGTGAAAGCATT	0.162	3.49	0.25	0.906	-0.855	-0.453	-0.317	-0.678	-0.366
TCTAGTTGGTCAAAGGTCTCACACTCGAAATGCG	1.27	1.49	0.269	1.57	0.449	7.81	7.33	6.65	8.53
CCTACTGGGCCAAAGGTCATTGACTCCAATGCTC	5.27	5.54	4.65	5.25	0.543	12.1	10.3	10.7	11.4
CCTACTGGGCCAACAAGGTCATTGATGCCGATAA	2.09	2.49	1.44	2.45	-0.582	3.23	3.3	0.856	2.31
ATATGTAGGTTCCATCCGGGTCATTCAGGCTATG	1.31	1.3	0.192	1.88	0.514	2.33	2.26	0.557	1.74

Sequence	PBM binding z-score [1]	PBM binding z-score [2]	PBM binding z-score [3]	PBM binding z-score [4]	PBM binding z-score [5]	PBM binding z-score [6]	PBM binding z-score [7]	PBM binding z-score [8]	PBM binding z-score [9]
CCTACTGGGCCAAGGTCTTTGATCAGTCAAAGCA	-0.503	-0.304	-0.544	-0.54	-0.812	0.806	1.32	0.0343	0.749
AGTGAAAGTTCAGGACGAGGTAACGTAAAGCACG	3.78	3.69	1.17	1.94	0.34	3.61	4.03	1.48	2.89
TAGCCTAGGTCATTGTGCCAGTATAGTACGCATC	4.04	3.2	1.08	2.51	0.948	2.89	2.79	0.475	2.19
GGTACGAGGGCAAAGTTGATAGCATCTGTCGACG	1.46	1.03	-0.421	0.954	-0.42	5.89	6.23	4.16	6.02
CGTCCAAGGTCAAGGTCACTGAAAGAGACTCGAA	8.15	6.19	2.24	5.23	0.938	7.36	6.98	4.14	5.87
CGTCCAAGGTCAAAGGTCAGGGAAGAGATGACGG	8.68	6.78	3.32	6.96	1.53	11	9.03	8.32	9.6
ATCGAAGGGTCGAAGGTGAGTATACCCACCCGAA	1.3	1.26	-0.26	1.21	-0.316	2.73	3.11	1.08	2.47
CCTACTGGGGCAAAGGTCATTGATTCCAATGCTC	4.69	5.21	2.93	4.78	0.406	12	10	9.73	11.1
TAGCCTAGGTTATGCGGGCCAGTATAGTGTCGGC	-0.487	-0.497	-0.618	-0.71	-1.29	0.00764	-0.446	-0.658	-0.569
CCTAGTTGGTCAAGGTCTCACACGCTATAGGTAC	0.271	0.379	0.569	0.343	0.483	0.786	1.09	0.321	0.561
AATTCAGGGTCACTAGGCCAGAGTAGGTACGAAT	6.96	6.2	1.95	4.99	1.68	9.15	7.59	4.55	6.76
TAGCCTAGGTCATTCAGGGGCTAGTATAGAAAGC	4.83	3.69	0.257	2.77	0.83	2.12	2.22	0.575	1.45
AGAATGAGGTTAAGATTAGGGAAACAGAATACAT	2.33	1.73	0.0443	1.78	-0.185	2.52	2.36	0.986	1.91
CCTAGCCGGCCAATCTGGGTCACTCAAGGCTTGA	0.614	0.785	0.0438	1.02	-0.78	1.68	2.15	-0.425	1.27
ACTAGTTGGTCAGCTGAGGTCACACTCAATTCGG	3.79	3.19	2.29	3.64	0.527	1.23	1.94	0.159	1.26
ATATGTAGGTTACATCCGGGTCTTTCAGGCTATG	0.415	2.91	0.384	1.23	0.526	4.92	4.07	1.55	3.34
CAAACTAGGTCACGAAAGGTCAAATTCGAATGAC	7.71	8.3	8.38	7.56	3.75	10.6	8.52	7.21	8.47
CAAACTAGGTCACCGTAAGGTCAAAGTCCGCATG	6.58	6.1	5.47	5.55	1.46	9.41	7.89	5.84	7.64
